# Measurements from the supplement of paper PMC9897528.
# System: Scedosporium aurantiacum CBS 136046
# Experiment: growth inhibition relative to DMSO control (OD600); higher = more antifungal activity, active = 80 or more; extreme values may be limits of the assay
# Conditions: 5 µM; 72 h; 37 °C
# 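Further: conidia screened in RPMI 1640 medium under 5% CO2, growth read by spectrophotometer, medium with 0.5% DMSO serving as the untreated reference.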
row,SMILES,growth inhibition
1,CC(C)(C)c1ccc(C(=O)NC(=O)N2CCCc3ccccc32)cc1,0.0285% (inactive)
2,C[C@@H](O)[C@H](N)C(=O)NS(=O)(=O)c1cccc(-c2ccc3[nH]ncc3c2)c1,21% (inactive)
3,Nc1nc2c(ncn2COC(CO)CO)c(=O)[nH]1,11.1% (inactive)
4,CCc1cc(O)c(Oc2cccnc2N)cc1F,12.4% (inactive)
5,CCCCOC(=O)Nc1cc2nc(C3CCCCC3)[nH]c2cc1N(CC)CC,39.7% (inactive)
6,Nc1ccc(-c2nc3cc(C(F)(F)F)ccc3n2C23CC4CC(CC(C4)C2)C3)cc1,27.1% (inactive)
7,CCOc1ccc(C(=O)NCCc2ccccc2)cc1,33.4% (inactive)
8,Cc1c(OCC(F)(F)F)ccnc1C[S+]([O-])c1nc2ccccc2[nH]1 (stereo unspecified),39.8% (inactive)
9,Oc1ccc(NCc2ccccc2OCc2ccccc2)cc1,10% (inactive)
10,CSc1ccc2c(c1)C(N1CCN(C)CC1)Cc1ccccc1S2 (stereo unspecified),46.7% (inactive)
11,Oc1c(C(Nc2nc3ccccc3s2)c2ccc(OC(F)F)cc2)ccc2cccnc12 (stereo unspecified),12% (inactive)
12,Nc1nc(=O)c(Br)c(-c2ccccc2)[nH]1,0.62% (inactive)
13,CC(C)N(c1cc(-c2ccccc2)sc1C(=O)O)C(=O)[C@H]1CC[C@H](C)CC1,16.1% (inactive)
14,COc1cc(NCc2ccc3nc(N)nc(N)c3c2C)cc(OC)c1OC,0.273% (inactive)
15,CCCCCCCCCN1C[C@@H](O)[C@H](O)[C@@H](O)[C@@H]1CO,13.7% (inactive)
16,CCN(CC)CCCC(C)Nc1ccnc2cc(Cl)ccc12 (stereo unspecified),21.6% (inactive)
